Only some compounds are listed: those with a hit (about 19% of all), similar ones and a draw of the others.
Cycloheximide cs: counter-screen for Shiga toxin inhibitors: cycloheximide protein synthesis inhibition. max response, %. actives 12% (n = 300,000). cell reporter, cycloheximide protein synthesis inhibition counterscreen; in the data active means max response mostly above about 13%, no sharp cut-off; inactive means mostly below about 14%; further: read at 38.3 µM for the half of the compounds with a filed dose
Pf growth 96h: inhibits malaria parasite growth, 96 h; P. falciparum luciferase reporter growth, 96 h; Potency, µM (series often up to 28.7 µM), actives largely listed as inhibitors; actives 6.9% (n = 320,000); AID 504834
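Erythrocytes infected with luciferase-expressing P. falciparum were dispensed at 2% hematocrit and 0.05% parasitemia (final), then incubated with compounds 96 hours at 37 C in 5% CO2. Luminescence after detection reagent addition reported growth.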
Shiga toxin inh: blocks Shiga toxin action in Vero cells; Vero cells, Shiga toxin protein synthesis inhibition reporter; inhibition, % at 38.7 µM; actives 9.2% (n = 290,000); AID 2315; in the data active means inhibition mostly above about 28%, no sharp cut-off; inactive means mostly below about 43%
Pf growth 48h: inhibits P. falciparum growth in the first generation, 48 h. P. falciparum luciferase growth in erythrocytes, 48 h. actives 5.9% (n = 310,000). Potency, µM (doses to about 28.7 µM), hits mostly inhibitors
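Cell-based growth assay: transgenic P. falciparum expressing firefly luciferase, cultured in red cells within RPMI 1640 containing 0.5% w/v Albumax, 24 mM bicarbonate and gentamycin. A drop in luciferase activity indicates inhibition.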
MARV entry inh: inhibitors of Marburg virus binding or cell entry; actives 1.8% (n = 300,000); Marburg virus pseudotyped entry inhibition, cell reporter; Potency, µM (titrated, usually from 37.8 µM), most hits filed as inhibitors; calls by dose curve; tested in HEK293 cells
Lassa entry inh: blocks Lassa virus binding to or entry into cells. Lassa virus pseudotype entry inhibition, cell reporter. Potency, µM (titrated, usually from 37.9 µM), hits mostly inhibitors. actives 1.2% (n = 300,000). AID 540256; calls by dose curve; tested in HEK293 cells; further: nearly all actives have a fitted effect of over 50% in size
Numbers stand for hits; - = inactive; ? = inconclusive; . = no result shown; ! = not confirmed by another sample; [ ] = dose if it differs, or a comment. Unless noted, the call rests on the fitted dose curve; in most records, active means well fitted inhibition curve with a large enough effect; inconclusive means small, poorly fitted or top-dose-only effect, or another doubt; inactive means no such curve, though single readings can be large or run the other way.

SMILES	Cycloheximide cs	Pf growth 96h	Shiga toxin inh	Pf growth 48h	MARV entry inh	Lassa entry inh
Cc1ccc(N2CCN(/N=C/C(Cl)=C/c3ccccc3)CC2)cc1	-	-	-	-	-	-
CCC(=O)Nc1ccc(S(=O)(=O)N2CCC(c3nc4ccccc4[nH]3)CC2)cc1	.	?	.	?	-	?
CC(=NCCN1CCCCC1)c1c(O)[nH]c(=O)[nH]c1=O	-	.	87	-	-	-
CCCN(CC(=O)Nc1ccc(F)c(F)c1F)CC(=O)Nc1c(C)n(C)n(-c2ccccc2)c1=O	.	-	.	-	-	-
O=C(NCc1ccccc1)C1=C[C@H](c2ccc(Br)cc2)C[C@H](OCc2ccc(CO)cc2)O1	-	1.65µM	-	?	.	.
CCN1C(=O)[C@@H]2Cc3c([nH]c4ccccc34)C(c3ccc(OC)cc3)N2C1=S (stereo not given in full)	21	?	32	15µM	.	.
CCCCCCCNC(=O)C1(CC2CC(c3ccc(Cl)cc3)=NO2)CCN(C(=O)C2(C)CC2)CC1 (stereo not given)	-	?	-	?	.	.
Cc1c(C(=O)NC(C)c2ccccc2)c(-c2ccccc2)nn1-c1ccccc1 (stereo not given)	-	?	-	10.4µM	?	-
O=C(c1ccccc1Cc1ccccc1)N1CCN(S(=O)(=O)c2ccc(F)cc2)CC1	.	?	.	?	-	-
COC(=O)c1cc(OC)c(OC)cc1NC(=O)c1c(-c2ccccc2)noc1C	-	.	-	-	?	?
CN1CCC(=C2c3ccccc3C=Cc3ccccc32)CC1	-	?	-	11.7µM!	7.08µM	8.2µM
Nc1nc2ccccc2n1/N=C/c1ccc(-c2ccccc2)o1	25	-	72	-	?	-
Cc1ccc(S(=O)(=O)N2CCC(=O)N(CCOCc3ccc(Cl)cc3)CC2)cc1	-	-	-	-	-	?
Cc1cc(C(=O)Nc2c(C)nn(Cc3ccccc3Cl)c2C)no1	-	-	-	2.6µM	-	-
Nc1nc2ccccc2n1/N=C/c1ccc([N+](=O)[O-])s1	-	1.5µM	-	?	?	?
CCc1ccccc1-n1nnnc1SCC(=O)Nc1ccc(N2CCN(C)CC2)cc1	-	?	-	15µM	.	.
C/C(Cc1ccccc1)=N\NC(=O)CNC(=O)c1cccc(Cl)c1	-	-	-	-	-	-
Cc1ccc(-c2csc(=S)[nH]2)cc1	-	-	-	-	.	.
COCC(C)N1CCC(n2nccc2NC(=O)c2ccc3c(c2)OCO3)CC1 (stereo not given)	-	-	-	-	-	-
COc1ccc2cc(CN(Cc3cccs3)Cc3nnnn3Cc3ccccc3)c(=O)[nH]c2c1	-	?	-	9.3µM	-	?
O=C(OCc1ccc(F)cc1)c1ccc2c(c1)-c1ccccc1C2=O	-	-	-	-	-	1.12µM
Cc1ccc(Cl)cc1N1CCN(C(=O)CCCn2c(=O)c3cccn3c3cccnc32)CC1	-	?	-	?	.	.
COc1ccc(C(=O)Nc2cc(C(=O)c3ccccc3)c(C)oc2=O)cc1	-	-	-	-	-	-
COc1cccc(OCc2nnc(SCC(=O)NCc3ccco3)n2CCc2ccccc2)c1	-	-	-	?	?	-
CC(=O)Cn1cnc2c(cnn2-c2ccc(C)c(C)c2)c1=O	54	-	91	-[0.00184 µM]	.	.
SMILES	Cycloheximide cs	Pf growth 96h	Shiga toxin inh	Pf growth 48h	MARV entry inh	Lassa entry inh
O=C(Nc1cccc(NC(=O)c2ccc(Br)o2)n1)c1ccc(Br)o1	-	-	-	-	-	?
CCCCOC(=O)c1ccc(NC(=O)c2cc(Cl)ccc2OC)cc1	-	?	-	?	?	-
O=C(CC12CC3CC(CC(C3)C1)C2)NCc1ccc(F)cc1	-	-	-	-	-	-
CCOc1ccc(CCNC(=O)c2cc(-c3ccccc3)c(N3CCOCC3)s2)cc1OCC	-	-	-	?	.	.
Cc1noc(C)c1COc1ccccc1C(=O)NNC(=O)C(C)Oc1ccccc1F (stereo not given)	.	-	.	-	-	-
Cc1ccc(CSCc2ccc(C(=O)NCCCN3CCOCC3)o2)cc1	16	-	-	-	-	?
CC(C)(C)C1CCc2c(sc(NC(=O)Cn3nnc(-c4cccc(C(F)(F)F)c4)n3)c2C#N)C1 (stereo not given)	.	.	.	.	?	-
CC(=O)Nc1ccc(C(=O)COC(=O)C2CC2C)c(F)c1 (stereo not given)	.	-	.	-	?	-
N#CCCCSc1ncccc1-c1nc2ccccc2[nH]1	28	.	-	-	-	-
S=C(NCCc1ccccc1)N1CCc2ccccc2C1	67.0	?	116.4	-	-	-
CCOC(=O)C1=C(N)Oc2ccc3ccccc3c2C1c1cccnc1 (stereo not given)	-	9.3µM	-	?	-	-
COc1ccc(C(=O)NCC(=O)N/N=C/c2cccc(OC(=O)c3ccco3)c2)cc1OC	33	-	-	-	.	.
CCN(CC)CCN(C)C(=O)CCc1nnc(-c2ccc(C)s2)o1	22	?	34	-	-	?
Cc1nn(CC(=O)c2ccccc2Cl)c(C)c1[N+](=O)[O-]	48	-	93	-	-	-
O=C(Cn1cnc2c(oc3ccccc32)c1=O)N1CCCC1	32	-	64	-	?	-
